# Inconclusive results are not listed. Calls of active or inactive are those of the source. Calls come from the whole dose curve; as a rule, active = well fitted cell-killing curve with a large enough effect; inconclusive = small, poorly fitted or top-dose-only effect; inactive = flat fitted curve, though single readings scatter.
# Assay: Cell Viability - LYMP2-011 (AID 969); note: nearly all actives have a fitted effect of over 60% in size
# Details: LYMP2-011 lymphoblastoid cells viability; series mostly up to 92.2 µM
# From the text: NIH Chemical Genomics Center [NCGC]
# NIH Molecular Libraries Screening Centers Network [MLSCN]
# National Institutes of Environmental Health Sciences [NIEHS]
# National Toxicology Program [NTP]
# We have developed a 1536-well cell-based assay for quantitative high throughput screening (qHTS) against a number of cell lines to determine in vitro cytotoxicity of small molecules. This particular assay uses a human lymphoblastoid cell line (LYMP2-011) purchased from Coriell Institute for Medical Research.
# NCGC Assay Protocol Summary:
# The CellTiter-Glo luminescent cell viability assay (Promega) is a homogeneous method to measure the number of viable cells in culture. The end point readout of this assay is based on quantitation of intracellular ATP, an indicator of metabolic activity, using the luciferase reaction. Luciferase catalyzes the oxidation of beetle Luciferin to oxyluciferin and light in the presence of ATP. The luminescent signal is proportional to amount of ATP present.
# Using the CellTiter-Glo luminescent cell viability assay, the amount of cellular ATP was measured in the lymphoblastoid cell line with complete culture medium following compound treatment for 24 hours. The assay was performed in opaque white Kalypsys 1536-well plates. In the screen, tetraoctylammonium bromide was used as positive control. Library compounds were measured for their ability to cause acute toxicity in the cell line, as reflected by a decrease in intracellular ATP levels, in a concentration-dependent manner. […] AC50 values were determined from concentration-response data modeled with the standard Hill equation.
# qHTS protocol for CellTiter Glo lymphoblastoid cellular assay
# [Step] [Parameter] [Value] [Description]
# 1. Reagent; 5 uL; 2500 lymphoblastoid cells/well
# 2. Time; 5 hr; 37 C incubation
# 4. Controls; 23 nL; Tetraoctylammonium bromide 6.4pM to 92 uM
# 5. Time; 24 hr; 37 C incubation
# 6. Reagent; 5 uL; CellTiter Glo reagent
# 7. Time; 30 min; Room Temperature
# 8. Detection; Luminescence; Viewlux plate reader
# Keywords: cell viability, cytotoxicity, lymphoblastoid cell line, luminescence, NTPHTS, NTPHTS_NCGC, NIEHS, DSSTox, MLSMR, MLSCN, NIH Roadmap, qHTS, NCGC
row,Compound,outcome
1,O=P1(N(CCCl)CCCl)NCCCO1 (stereo not drawn),inactive
2,NCCc1ccc(O)cc1,inactive
3,CC(C)c1cccc(C(C)C)c1O,inactive
4,COc1cc(OC)c(OC)cc1C=O,inactive
5,Oc1ccc(Cl)cc1,inactive
6,Nc1ccccc1C(=O)O,inactive
7,C[C@]12CCC(=O)C=C1CC[C@@H]1[C@@H]2CC[C@]2(C)C(=O)CC[C@@H]12,inactive
8,COP(=S)(OC)Oc1ccc(SC)c(C)c1,inactive
9,Nc1ccccc1,inactive
10,Clc1ccc(C(c2ccc(Cl)cc2)C(Cl)(Cl)Cl)cc1,inactive
11,CC(C)NC(C)C,inactive
12,CCC(C)(C)c1ccc(O)cc1,inactive
13,CCCC(C)(COC(N)=O)COC(N)=O,inactive
14,COC(=O)C(c1ccccc1)C1CCCCN1 (stereo not drawn),inactive
15,CN1C[C@H](C(=O)N[C@]2(C)O[C@@]3(O)[C@@H]4CCCN4C(=O)[C@H](Cc4ccccc4)N3C2=O)C=C2c3cccc4[nH]cc(c34)C[C@H]21,inactive
16,C[C@]1(O)CC[C@H]2[C@@H]3CCC4=CC(=O)CC[C@]4(C)[C@@]3(F)[C@@H](O)C[C@@]21C,inactive
17,C[C@]12CCC(=O)C=C1CC[C@@H]1[C@@H]2CC[C@@]2(C)[C@H]1CC[C@]2(C)O,inactive
18,CCOC(=O)CC(SP(=S)(OC)OC)C(=O)OCC (stereo not drawn),inactive

# Source: PubChem BioAssay (NCATS)
